IL1B secr inh: qHTS for Inhibitors of Inflammasome Signaling: IL-1-beta AlphaLISA Primary Screen. THP-1 LPS/ATP IL-1B secretion, AlphaLISA, 16 h; stronger effect = lower value. activity change, % at 57.5 µM. 360,000 compounds, 4.7% hits; in the data active means activity change below about -50%; inconclusive means mostly about -30% to -49%
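THP-1 cells pretreated 1 hr with compounds (up to 57.5 uM final), then stimulated with LPS (250 ng/mL final) plus ATP (1.25 mM final); secreted IL-1B measured by AlphaLISA after 16 hr, decreased signal indicating inhibition.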
TDP1 cell noCPT: qHTS for Inhibitors of human tyrosyl-DNA phosphodiesterase 1 (TDP1): qHTS in cells in absence of CPT; Potency, µM (top dose mostly 46.2 µM), hits mostly inhibitors; 420,000 compounds, 15% hits; DT40 Tdp1-/- hTDP1 cells, no CPT, ATP luminescence, 48 h; further: nearly all actives have a fitted effect of over 55% in size
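Growth of hTDP1-complemented DT40 Tdp1-knockout cells is measured by ATP luminescence after at least 48 hr compound exposure at 37 °C, with DMSO substituting for the 20 nM CPT used in the parallel screen.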
TDP1 cell CPT: qHTS for Inhibitors of human tyrosyl-DNA phosphodiesterase 1 (TDP1): qHTS in cells in presence of CPT | chicken DT40 Tdp1-/-;hTDP1 cells + 20 nM CPT, ATP luminescence, 48 h | AID 686979, 2013 | 420,000 compounds, 12% hits | Potency, µM (top dose mostly 46.2 µM), most hits filed as inhibitors; further: nearly all actives have a fitted effect of over 55% in size
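Chicken DT40 Tdp1-/- cells complemented with human TDP1, 400 cells/well, exposed to compounds plus 20 nM camptothecin for at least 48 h at 37 C; viability read as ATP content by CellTiter-Glo luminescence.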
HT1080 IDH1KD tx: qHTS for induction of synthetic lethality in tumor cells producing 2HG: qHTS for the HT-1080-IDH1KD cell line; Potency, µM (top dose mostly 46.1 µM), most hits filed as cytotoxic; 360,000 compounds, 2% hits; HT-1080 IDH1 knockdown viability, ATP luminescence, 48 h; AID 686971, 2013
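Cytotoxicity counter-line: IDH1KD HT-1080, 48 h, CellTiter-Glo. Curves classed by r2, magnitude and activity.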
HT1080NT lethal: qHTS for induction of synthetic lethality in tumor cells producing 2HG: qHTS for the HT-1080-NT fibrosarcoma cell line. HT-1080-NT fibrosarcoma viability, CellTiter-Glo ATP luminescence, 48 h. Potency, µM (doses to about 46.1 µM), hits mostly cytotoxic. 360,000 compounds, 1.6% hits;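 further: NT is the 2HG producing partner of a matched IDH1 knockdown line; nearly all actives have a fitted effect of over 55% in size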
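HT-1080-NT; 750 cells/well; 5% FBS RPMI; 48 h compound, 37 degrees C; CellTiter-Glo luminescence; curve fitting and curve-class assignment.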
A number is an active result; n = inactive; u = inconclusive; x = no result shown; [ ] = remark or other dose. Only some compounds are listed: those with a hit (about 19% of all), similar ones and a draw of the others. Unless noted, the call rests on the fitted dose curve; in most records, active means well fitted curve in the direction sought with a large enough effect; inconclusive means small, poorly fitted or top-dose-only effect, or another doubt; inactive means no such curve, though single readings can be large; an effect the other way counts as inactive or inconclusive.

SMILES	IL1B secr inh	TDP1 cell noCPT	TDP1 cell CPT	HT1080 IDH1KD tx	HT1080NT lethal
Cc1nc2c(C(F)(F)F)cccc2c2c1CCS2	n	n	n	n	n
C=CCCC(=O)Nc1nc(C)c(-c2csc(Nc3cc(OC)ccc3OC)n2)s1	n	2.6µM	2.6µM	7.3µM	7.3µM
CSc1ccc(CN(C)CC(=O)Nc2ccc(NC(C)=O)cc2)cc1	n	u	n	n	n
Nc1ccc2ccccc2c1C(=O)c1ccccc1	n	u	n	n	n
COc1ccc(-c2csc3ncnc(N4CCN(S(=O)(=O)c5ccc(C)cc5)CC4)c23)cc1	n	15µM	u	n	n
Cc1nc2ccccc2c(=O)n1-c1ccc(NC(=O)c2ccccc2[N+](=O)[O-])cc1	x	23.1µM	u	x	x
COc1ccc(C(CNC(=O)Cc2ccccc2)N2CCCCC2)cc1 (centres undefined)	n	u	u	n	n
COc1ccc(Nc2ncnc3c2c(C)c(C)n3CCCN(C)C)cc1	n	n	n	n	n
O=C(NC(=S)Nc1ccc(S(=O)(=O)N2CCCCC2)cc1)c1ccc(Cl)cc1	n	10µM	16µM	n	n
Cc1ccc2c(c1)C(=O)C(=O)N2c1ccc(Cl)cc1	n	u	u	n	n
COCCn1c(SCC(=O)Nc2sccc2C(N)=O)nc2cc(Cl)ccc2c1=O	-54	u	u	u	u
O=C(NCCCc1nc2ccccc2n1Cc1cccc(Cl)c1)c1ccco1	x	23µM	16µM	x	x
O=C(NCCCc1nc2ccccc2n1Cc1cccc(Cl)c1)C1CCCCC1	x	u	n	x	x
Cc1ncn(-c2ccccc2)c1-c1ccccc1	n	n	u	n	n
O=C(c1ccc(Cl)cc1)n1nc(-c2ccco2)nc1NCc1cccs1	x	n	n	x	x
O=C(Nc1ccc(C(=O)N2CCOCC2)cc1)c1cccc(Br)c1	n	n	n	n	n
Cc1ccsc1/C=C1/SC(N2CC(C)OC(C)C2)=NC1=O (centres undefined)	n	21µM	u	n	n
CCn1c(CSCc2ccc(Cl)cc2)n[nH]c1=S	n	8.2µM	u	n	n
O=C1c2sc3nc4c(c(=O)n3c2C(=O)N1c1ccccc1)CCC4	u	6.51µM	4.11µM	n	n
CCC(C)NC(=O)c1cc2c(=O)[nH]c3ccc(C)cc3c2s1 (centres undefined)	-53	u	u	n	n
Cc1ccnc(NC2c3ccccc3C(=O)N2Cc2ccccc2Cl)c1 (centres undefined)	n	25.9µM	u	n	n
CC(C)CCNC(=O)c1ccc2c(c1)N(Cc1cccc(Cl)c1)C(=O)c1ccccc1S2	x	21µM	u	x	x
CCOC(=O)Nc1ccc(/C=C/c2ccnc3ccccc23)cc1	x	12.6µM	u	x	x
C/C(=N/NC(=O)c1cccs1)c1ccco1	n	n	n	n	n
Cc1nc2sc(C(=O)N(C)Cc3ccccc3)c(NC(=O)c3ccccc3)c2c(C)c1Cl	x	16µM	u	x	x
SMILES	IL1B secr inh	TDP1 cell noCPT	TDP1 cell CPT	HT1080 IDH1KD tx	HT1080NT lethal
CCOc1ccccc1-c1noc(CSc2nnc(-c3ccccc3)n2-c2ccc(F)cc2)n1	x	13µM	12µM	x	x
CC(=O)N1CCN(c2ccccc2NC(=O)c2cccc3c(Cl)cccc23)CC1	n	u	14.6µM	n	n
COc1ccc(-c2cnc(C(O)c3ccc(C(C)(C)C)cc3)[nH]2)cc1 (centres undefined)	n	u	u	n	n
O=C(NCCc1csc2nc(-c3ccccc3F)nn12)C(=O)Nc1cc(F)ccc1F	x	n	n	x	x
CCCCCCn1cc(CN2CC(N3CCN(CCO)CC3)CS2(=O)=O)nn1 (centres undefined)	n	n	n	n	n
COc1ccc(-c2csc(N(Cc3ccco3)C(=O)c3cccs3)n2)cc1	n	u	u	n	n
Cc1c(C(=O)OCC(=O)N(C)Cc2ccc(Cl)cc2)oc2ccccc12	u	n	n	n	n
COc1ccc(-c2nc(CSc3nncn4c3cc3sccc34)c(C)o2)cc1OC	x	2.6µM	1.8µM	x	x
NC(=O)CC(NC(=O)Cc1ccc(Cl)cc1)c1ccc(NCCOc2ccccc2)c([N+](=O)[O-])c1 (centres undefined)	n	n	n	n	n
CCOc1ccc(-c2nonc2NC(=O)c2oc3c(C)c(C)ccc3c2C)cc1OCC	x	16µM	15µM	x	x
O=C(O)C1CCCCC1C(=O)NCCc1ccc(Cl)cc1 (centres undefined)	-63.3	n	n	n	n
CCC1(C2CCN(C(=O)c3csc(C(C)=O)c3)CC2)NC(=O)N(CCc2scnc2C)C1=O (centres undefined)	x	n	n[9.04 µM]	x	x
Cc1noc(C)c1CSc1nc2sc3c(c2c(=O)n1C)CCCC3	n	u	12µM	n	n
O=C(CSc1nnc(-c2cccnc2)o1)Nc1ccccc1F	n	u	n	n	n
C[C@H]1NS(=O)(=O)c2ccc(Br)cc2O[C@H]1c1ccccc1	n	n	n	n	n
CC(C)CCC(O)(c1ccccc1)C(CN1CCOCC1)c1ccccc1 (centres undefined)	u	16µM	18µM	u	u
COc1ccc(-c2nnc(SCc3nc4ccccc4s3)n2C(C)C)cc1	n	21µM	u	n	n
Cn1c(=O)c([N+](=O)[O-])c(NCCc2ccccc2)c2ccccc21	n	16µM	u	n	n
O=c1c2ccccc2c(=O)n(Cc2ccccc2)n1Cc1ccccc1	n	n	n	n	n
COC(=O)[C@]12CCCCC=C1N(Cc1cccc3ccccc13)C(=O)[C@H](CC(=O)NCc1ccccc1)C2	u	18µM	u	u	u
O=C1c2ccccc2C(c2nnnn2Cc2ccccc2)N1Cc1ccc2c(c1)OCO2 (centres undefined)	n	n	n	n	n
OC(COc1ccc(CNCCc2ccccc2F)cc1)CN1CCCCC1 (centres undefined)	u	u	u	n	u
COc1ccc2c(c1)CCc1cnc(-n3ncc(C(=O)NCCCN4CCOCC4)c3C)nc1-2	x	u	n[9.04 µM]	x	x
CCOC(=O)c1cc(NC(=O)Cc2ccc(S(=O)(=O)N3CCOCC3)s2)cc(C(=O)OCC)c1	u	u	23µM	n	n
COc1ccc(CCN=C(N)NS(=O)(=O)c2cc(F)ccc2F)cc1	n	n	n	n	n
CN(C(=O)c1cc2nc(-c3ccc4c(c3)OCO4)cc(C(F)(F)F)n2n1)c1ccc(OC(F)(F)F)cc1	x	n	n	x	x
O=C1C(NS(=O)(=O)c2cccs2)=C(N2CCN(c3cccc(Cl)c3)CC2)C(=O)c2ccccc21	n	23µM	21µM	n	n
Cc1cc(C)cc(-n2ncc3c2CCCC3NC(=O)c2cc(C)oc2C)c1 (centres undefined)	n	23µM	u	n	n
CC1Cc2cc(-c3csc(N)n3)ccc2O1 (centres undefined)	n	n	n	n	n
Cc1ccc(NC(=O)CCn2cccc2)cc1Cl	u	n	n	n	n

Source: PubChem
